Compound activity deposited in PubChem by National Center for Advancing Translational Sciences (NCATS).
The full list was thinned out, with hits kept by preference.
MARV entry inh = qHTS for inhibitors of binding or entry into cells for Marburg Virus. 300,000 compounds, 1.8% hits. Potency, µM (titrated, usually from 37.8 µM), without a hit: top-dose activity change, negative = inhibition, most hits filed as inhibitors. Marburg virus pseudotyped entry inhibition, cell reporter; calls by dose curve; tested in HEK293 cells; also: potency is read from the fitted curve at half-maximal effect; % is scaled to controls: 0 for no effect and ±100 for the full control effect
AMA1 RON2 block = qHTS for Inhibitors of AMA1-RON; Towards Development of Antimalarial Drug Lead: Primary Screen; Plasmodium falciparum AMA1 (3D7) - RON2 peptide interaction; AlphaScreen AMA1-biotinylated RON2 peptide binding; Potency, µM (top dose mostly 58.2 µM), without a hit: at the highest dose activity change, negative = inhibition, usual class: inhibitors; 360,000 compounds, 0.2% hits; AID 720542, 2013; active = well fitted inhibition curve with a large enough effect; inconclusive = small, poorly fitted or top-dose-only effect; inactive = no such curve, though single readings can be large or run the other way;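 also: potency is read from the fitted curve at half-maximal effect; 0% = vehicle wells and -100% = peptide control; nearly all actives have a fitted effect of over 45% in size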
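AMA1 (3D7) with his tag at 25 nM final met compounds first, then biotinylated RON2 peptide at 25 nM; detection used donor plus acceptor beads, 10 µg/mL apiece, read by AlphaScreen after 30 min at room temperature.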
Shiga toxin inh = A qHTS for Small Molecule Inhibitors of Shiga Toxin | Vero cells, Shiga toxin protein synthesis inhibition reporter | inhibition, % at 38.7 µM | 290,000 compounds, 9.2% hits; in the data active = inhibition mostly above about 28%, no sharp cut-off; inactive = mostly below about 43%; also: 0% is about no effect
LASV entry inh = qHTS for Inhibitors of binding or entry into cells for Lassa Virus | AID 540256, 2011 | 300,000 compounds, 1.2% hits | Potency, µM (doses to about 37.9 µM), for the others: at the top dose activity change, negative = inhibition, actives largely listed as inhibitors | Lassa virus pseudotype entry inhibition, cell reporter; calls by dose curve; tested in HEK293 cells; also: potency is read from the fitted curve at half-maximal effect; % is scaled to controls: 0 for no effect and ±100 for the full control effect; nearly all actives have a fitted effect of over 50% in size
Cycloheximide cs = Cycloheximide Counterscreen for Small Molecule Inhibitors of Shiga Toxin; max response, %; 300,000 compounds, 12% hits; AID 2314, 2010; cell reporter, cycloheximide protein synthesis inhibition counterscreen; in the data active = max response mostly above about 13%, no sharp cut-off; inactive = mostly below about 14%; also: read at 38.3 µM for the half of the compounds with a filed dose; 0% is about no effect
* = called active by the depositor; u = inconclusive; x = no result shown; + = active, no number; [ ] = another dose, or the depositor's remark.

SMILES | MARV entry inh | AMA1 RON2 block | Shiga toxin inh | LASV entry inh | Cycloheximide cs
CC(/C=C/c1ccccc1)=N\NC(=O)CCc1ccccc1 | x | -10% | 16 | x | 7
Nc1ccc2nc(-c3ccc(N)c(Cl)c3)[nH]c2c1 | u | -26% | 77* | u | 25*
CC(=O)OC(C)(C)/C=C/C(=O)[C@](C)(O)C1[C@H](O)C[C@@]2(C)C3CC=C4C(C=C(O[C@@H]5O[C@H](CO)[C@@H](O)[C@H](O)[C@H]5O)C(=O)C4(C)C)[C@]3(C)C(=O)C[C@]12C (some centres undefined) | x | 5% | x | x | x
CCOc1ccc(NC(=O)CN(C)Cc2cc(=O)n3c(-c4ccccc4)csc3n2)cc1OCC | 2%[46.1 µM] | 8% | -5 | -3% | 2
O=C(CSc1ccccn1)Nc1ccc2c(c1)oc1ccccc12 | u | 4% | 57* | 17% | 42*
Cc1cnc(C(=O)Nc2ccc(N3CCCCC3)cc2)cn1 | u | 12% | 84* | u | 32*
Brc1ccc2c(c1)C(OC1CN3CCC1CC3)c1ccccc1CS2 (centres undefined) | 4µM* | -3% | -22 | u | -8
C[N+]1(CCNC(=O)/C=N\O)CCCCC1 | 5%[46.1 µM] | x | x | x | x
CNC(=O)c1c(NC(=O)c2nc3ccccc3s2)sc2c1CCC2 | 3% | x | 94* | x | 26*
CCOC(=O)NC(c1ccc(C(C)C)cc1)C(Cl)(Cl)Cl (centres undefined) | -60% | -13% | 1 | u | -4
CC(=O)c1nc2ccccc2n1S(=O)(=O)c1ccc(Cl)cc1 | u | -1% | -4 | -2% | -2
COc1ccc(C(=O)C2CCCN(Cc3ccon3)C2)cc1OC (centres undefined) | 2%[46.1 µM] | 105% | 47 | u | 57*
COc1ccc(-c2cnc(SCC(=O)Nc3ccc4c(c3)OCO4)n2Cc2ccco2)cc1 | u | 14µM* | 25 | u | 14*
CC(C)(c1ccccc1)c1ccc(OCC(O)CN2CCCC2)cc1 (centres undefined) | 2.8µM* | -1% | -12 | u | -8
Cc1ccc(-c2nc3ccccc3nc2Cl)cc1 | -13% | 18% | -2 | 14% | 7
Cc1cc(C)cc(C(=O)N(c2ccccn2)C(C)c2ccco2)c1 (centres undefined) | -17% | 6% | 16 | -5% | 1
CCCCCCN1C[C@@H](O)[C@H](n2cc(-c3ccc(F)cc3)nn2)C[C@@H]1c1ccccc1 | x | -1% | x | x | x
COc1ccc(C2c3c(n(C)c4ccccc34)C(=O)N2CC(=O)Nc2cccc(Cl)c2)cc1 (centres undefined) | x | x | x | 0%[46.1 µM] | x
CCCCN(CC)C(=O)c1cc2cc3ccc(OC)cc3nc2o1 | u | 26% | 80* | -14% | 27*
Cc1ccc(Nc2c(-c3ccc(N4CCOCC4)cc3)nc3ccc(C)cn23)cc1 | -1%[46.1 µM] | x | x | 26%[46.1 µM] | x
CCC(C)C(=O)Nc1nc(C)c(-c2csc(Nc3ccccc3OC)n2)s1 (centres undefined) | x | -5% | -14 | x | -4
COc1ccccc1C(=O)NNC(=O)c1ccc(Cl)cc1 | x | 59% | 21 | x | 17*
O=c1[nH]c(=O)n(-c2ccccc2)c2c1C(C(F)(F)F)(C(F)(F)F)N=C(CCC1CCCCC1)N2 | u | -17% | -12 | 11µM* | -2
NS(=O)(=O)c1ccc(NC(=O)/C=C/c2ccc3c(c2)OCO3)cc1 | u | 7% | 18 | u | 5
COc1cccc(Nc2nnc(SCc3nc4ccccc4s3)s2)c1 | 27% | 5% | 109* | 10% | 65*
SMILES | MARV entry inh | AMA1 RON2 block | Shiga toxin inh | LASV entry inh | Cycloheximide cs
COc1ccc(OC)c(Nc2ncnc3c2cnn3-c2ccccc2)c1 | 12% | -11% | 44 | -10% | 21*
Cc1cc(C(=O)NCc2ccccc2C)c2c(C)nn(-c3cccc(F)c3)c2n1 | x | x | x | -4%[46.1 µM] | x
COc1ccccc1N/C=C(\C#N)c1nc2ccccc2[nH]1 | x | 67% | 2 | x | 12
OC(COc1ccc(-c2ccccc2)cc1)CN1CCOCC1 (centres undefined) | x | x | 28 | x | 22*
COc1ccc(C2=NC(C)(C)N(CC(=O)Nc3ccc(F)c(F)c3)C2=O)cc1 | -20%[46.1 µM] | x | x | 8%[46.1 µM] | x
CCCCc1ccc(Nc2ncccc2C#N)cc1 | 24% | 27% | 122* | u | 58*
CC(NS(=O)(=O)c1ccc(F)cc1)C(=O)Nc1ccc2c(c1)OCCO2 (centres undefined) | 7% | 2% | 21 | -8% | 11*
COc1ccccc1CNC(=O)c1cnc(N(C)C)nc1 | x | x | x | -12%[46.1 µM] | x
O=c1c2ccccc2oc2ccc(C#CC3(O)CCCCC3)cc12 | x | -3% | x | x | x
CCn1cc(C(=O)NCc2ccco2)c2cc(OC)c(OC)cc2c1=O | -2% | 4% | -8 | 2% | 21*
Fc1ccc(Oc2cnc3ccccc3n2)cc1 | 7%[46.1 µM] | 14% | 39* | 0%[46.1 µM] | 22
COC(=O)CSc1nnc(-c2ccco2)n1Cc1ccco1 | 0% | -6% | -24 | 14% | 9
COC(=O)C1CCN(C(=O)c2ccc3nc(-c4cccc(OC)c4)oc3c2)CC1 | x | -5% | 95* | x | 76*
O=C1C[C@@H]2c3c(cccc3CN1Cc1ccccc1F)C[C@@H](O)[C@H]2O | x | 0% | x | x | x
CC(C)CCNC(=O)c1ccc(-c2ccccc2)cc1 | x | x | 84* | x | 36*
Cc1ccc2cc(CN(Cc3nnnn3C3CCCC3)C3CCCCC3)c(=O)[nH]c2c1C | -25% | 3% | 70* | 18% | 36*
COc1ccc2c(c1)CC(C(=O)NCCN1CCN(c3cccc(C)c3C)CC1)CO2 (centres undefined) | x | x | x | -18%[46.1 µM] | x
COC(=O)c1ccc(N2C(=O)C[C@H](N3CCN(C(=O)c4ccco4)CC3)C2=O)cc1 | 21% | x | x | x | x
CCOc1ccc(CN2CCNC(=O)C2CC(=O)NCc2ccccn2)cc1 (centres undefined) | -8%[46.1 µM] | 88% | 7 | 10% | 36*
CCc1c(C)[nH]c2ccc(C)cc2c1=O | u | -8% | 45* | u | 22*
Cc1ccc(C(c2c(C)nn(-c3ccccc3)c2N)c2c(C)nn(-c3ccccc3)c2N)cc1 | u | -5% | -7 | -4% | -4
CCOC(=O)c1[nH]c(C)c(C(=O)Nc2ccc(F)cc2)c1C | x | 2% | 7 | x | -1
C[C@H]1CC[C@H]2C(=O)O[C@H](CO)CN2[C@H]1c1ccc(Br)cc1 | -20%[14.2 µM] | x | x | u | x
Cc1ccc(-c2nn(-c3ccc(F)cc3F)c3c2cnc2ccc(F)cc23)cc1 | x | x | x | -16%[46.1 µM] | x
CCc1ccc(NC(=S)Nc2cc(OC)c(NC(=O)C(C)C)cc2OC)cc1 | 15%[46.1 µM] | 26% | 16 | 5% | 23*
SMILES | MARV entry inh | AMA1 RON2 block | Shiga toxin inh | LASV entry inh | Cycloheximide cs
O=C(NCc1ccc(F)cc1)c1cccs1 | x | 1% | 18 | x | 3
CCCCOc1ccc(C(=O)NCC(=O)NCCCn2nc(C)cc2C)cc1 | x | -3% | x | x | x
COc1ccc2cc(-c3c(-c4ccncc4)nc(-c4ccc(S(C)(=O)=O)cc4C)n3C)ccc2c1 | x | x | x | 7.9µM* | x
COc1cc(/C=C(\C#N)c2nc3ccccc3c(=O)[nH]2)cc(OC)c1OC | x | x | x | 1%[46.1 µM] | x
CCOC(=O)N1CCN(C(=O)CCSc2ccc(C)cc2)CC1 | 6% | 5% | + | u | 8.6*
CCOc1ccc2nc(NC(=O)CCn3cccc3)sc2c1 | x | -8% | 86* | x | 29*
CC1(c2ccc(OC(F)F)cc2)NC(=O)N(CC(=O)Nc2ccc(Cl)cc2F)C1=O (centres undefined) | 0%[46.1 µM] | -16% | 30 | 2%[46.1 µM] | 13*
